Test results published in PubChem BioAssay (NCATS).
“And” between values parts separate entries of the source, which are not always exact repeats. Identical values can stand only once. Records with an inconclusive call do not appear. The list shows a part of the results. The source made the active and inactive calls. Unless noted, calls follow the shape of the dose curve; as a rule, active = well fitted curve in the direction sought with a large enough effect; inconclusive = small, poorly fitted or top-dose-only effect, or another doubt; inactive = no such curve, though single readings can be large; an effect the other way counts as inactive or inconclusive.

Key:
[1] = qHTS assay for environmental chemicals that activate the Aryl hydrocarbon Receptor (AhR) signaling pathway (AID 651777); settings: 1A2-DRE human hepatoma cells, luciferase, 24 h; activation: stronger effect = higher value; also: nearly all actives have a fitted effect of over 15% in size; also: potency is read from the fitted curve at half-maximal effect; as to activation: % of control where 0% means no effect
Summary of the method: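 Induction of CYP1A2 transcription through AhR is detected by luciferase in 1A2-DRE hepatoma cells. Compounds or DMSO act for 24 hr at 37 C before a 30 min One-Glo step at room temperature.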

[2] = target: Peroxisome proliferator-activated receptor alpha (Homo sapiens) (UniProt Q07869); test: qHTS assay for small molecule agonists of the peroxisome proliferator-activated receptor alpha (PPARalpha) signaling pathway (AID 651778); settings: PathHunter PPARalpha complementation, chemiluminescence, 6 h; stronger effect = higher value; also: % of control where 0% means no effect
Peroxisome proliferator-activated receptor alpha (Homo sapiens), sequence (Q07869 whole entry, looked up): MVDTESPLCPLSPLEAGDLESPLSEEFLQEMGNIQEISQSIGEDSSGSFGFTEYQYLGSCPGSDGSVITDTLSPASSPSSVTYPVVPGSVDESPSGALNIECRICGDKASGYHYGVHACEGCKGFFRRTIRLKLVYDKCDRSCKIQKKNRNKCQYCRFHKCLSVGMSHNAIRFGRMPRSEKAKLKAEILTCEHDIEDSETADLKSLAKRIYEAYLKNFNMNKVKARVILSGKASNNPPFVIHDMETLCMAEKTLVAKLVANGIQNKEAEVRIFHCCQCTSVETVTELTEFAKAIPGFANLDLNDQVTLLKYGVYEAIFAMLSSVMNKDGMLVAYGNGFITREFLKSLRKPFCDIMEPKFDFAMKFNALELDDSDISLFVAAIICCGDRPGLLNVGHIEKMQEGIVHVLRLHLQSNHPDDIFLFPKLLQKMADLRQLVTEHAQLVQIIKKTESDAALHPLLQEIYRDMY
Summary of the method: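 Chemiluminescence from complemented enzyme reported PPARalpha activation in cells after 6 hr of compound treatment at 37 C. The detection reagent was incubated for 60 min at room temperature, and compounds were scored as agonists.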

[3] = target: Nuclear receptor ROR-gamma (Homo sapiens) (UniProt P51449); test: qHTS assay for small molecule antagonists of the retinoid-related orphan receptor gamma (ROR-gamma) signaling pathway (AID 651802); settings: ROR-gamma antagonist cell reporter assay; series mostly up to 92.2 µM; also: nearly all actives have a fitted effect of over 60% in size; also: potency is read from the fitted curve at half-maximal effect
Nuclear receptor ROR-gamma (Homo sapiens), sequence (P51449 whole entry, looked up): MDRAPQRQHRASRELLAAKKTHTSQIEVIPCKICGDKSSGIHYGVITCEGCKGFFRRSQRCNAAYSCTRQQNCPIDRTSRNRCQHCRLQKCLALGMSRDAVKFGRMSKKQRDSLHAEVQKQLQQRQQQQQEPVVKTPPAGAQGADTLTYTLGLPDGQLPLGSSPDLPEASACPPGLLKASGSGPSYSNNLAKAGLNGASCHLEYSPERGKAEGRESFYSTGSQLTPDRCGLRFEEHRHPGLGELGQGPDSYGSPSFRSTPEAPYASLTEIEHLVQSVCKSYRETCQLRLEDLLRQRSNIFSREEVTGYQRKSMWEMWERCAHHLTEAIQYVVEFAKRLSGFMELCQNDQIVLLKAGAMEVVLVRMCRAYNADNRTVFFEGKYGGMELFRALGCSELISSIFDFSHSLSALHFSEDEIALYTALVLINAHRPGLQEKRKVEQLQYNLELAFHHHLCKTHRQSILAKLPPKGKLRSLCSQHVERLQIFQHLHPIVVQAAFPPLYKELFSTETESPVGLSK
Summary of the method: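 Luciferase read-out: ONE-Glo luminescence after 30 min at room temperature, following 16hr doxycycline induction at 37C, 5% CO2 of CHO cells with TET-inducible ROR and RORE-LUC reporter; decreased luminescence = reduced reporter activity.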

[4] = target: Tyrosine-protein kinase Yes (Homo sapiens) (UniProt P07947); test: qHTS for small molecule inhibitors of Yes1 kinase: Primary Screen (AID 686947); settings: Yes1 kinase biochemical qHTS inhibition; series mostly up to 76.9 µM;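 also: plate controls were DMSO with enzyme for no effect and no-enzyme DMSO wells for full effect; nearly all actives have a fitted effect of over 60% in size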
Tyrosine-protein kinase Yes (Homo sapiens), sequence (P07947 whole entry, looked up): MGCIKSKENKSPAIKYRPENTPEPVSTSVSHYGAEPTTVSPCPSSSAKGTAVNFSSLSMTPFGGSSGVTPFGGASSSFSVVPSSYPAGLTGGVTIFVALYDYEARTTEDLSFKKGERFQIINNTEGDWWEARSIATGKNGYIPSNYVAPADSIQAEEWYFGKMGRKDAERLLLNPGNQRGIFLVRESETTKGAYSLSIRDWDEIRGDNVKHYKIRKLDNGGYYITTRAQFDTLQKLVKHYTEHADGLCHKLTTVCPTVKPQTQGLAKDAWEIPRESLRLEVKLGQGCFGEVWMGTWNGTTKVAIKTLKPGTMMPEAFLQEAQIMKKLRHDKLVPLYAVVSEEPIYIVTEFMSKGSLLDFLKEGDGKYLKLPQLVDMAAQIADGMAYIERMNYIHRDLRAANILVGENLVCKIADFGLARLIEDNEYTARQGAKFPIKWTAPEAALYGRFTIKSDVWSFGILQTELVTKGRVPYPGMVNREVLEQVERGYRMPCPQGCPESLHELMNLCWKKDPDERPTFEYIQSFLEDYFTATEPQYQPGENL
Summary of the method: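 In this qHTS format, inhibition is expressed relative to DMSO controls with enzyme (maximum) and without enzyme (minimum). The 60 min room-temperature reaction uses 0.1 mM ATP, with ADP detected by luminescence.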

[5] = qHTS for small molecule inhibitors of Yes1 kinase: Counter Assay (AID 686950); settings: series mostly up to 76.9 µM;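 also: no kinase present so only ADP-Glo detection of a fixed ADP amount is tested; luminescence from ADP-Glo reporting ADP in a fixed ATP and ADP mixture; 0% = DMSO wells with ATP plus ADP and -100% = ATP-only wells without ADP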
Summary of the method: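 ADP-Glo luminescence read after a 60 min room-temperature incubation of compound with an ATP/ADP mix (0.08 mM/0.02 mM) and no kinase, following a 20 min compound preincubation. Signal scaled between ATP+ADP (max) and 0.1 mM ATP-only (min) wells; Tris pH 7.5, Mg2+, DTT.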

[6] = target: Tumor necrosis factor (Homo sapiens) (UniProt P01375); test: qHTS assay to identify small molecules that stimulate Tumor Necrosis Factor-alpha (TNF-alpha) secretion (AID 651757; active = well fitted curve in the direction sought with a large enough effect in the signal ratio; the % refers to the signal ratio; also: 0% is about no effect); settings: Human cells, HTRF 665/615 ratio; series mostly up to 92.2 µM
Tumor necrosis factor (Homo sapiens), sequence (P01375 whole entry, looked up): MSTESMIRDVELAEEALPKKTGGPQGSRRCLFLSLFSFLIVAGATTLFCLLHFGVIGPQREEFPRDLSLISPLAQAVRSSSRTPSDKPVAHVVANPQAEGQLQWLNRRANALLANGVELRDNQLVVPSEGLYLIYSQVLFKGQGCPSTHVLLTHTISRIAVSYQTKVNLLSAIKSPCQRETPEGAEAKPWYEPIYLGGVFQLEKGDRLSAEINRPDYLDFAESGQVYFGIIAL
Summary of the method: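 THP-1 cells, 3000/well; compound 17 hrs, 37 C; add cryptate/XL665 anti-TNF-alpha antibody pair; 3 hr RT; TR-FRET (HTRF) read of secreted TNF-alpha. Quantitative HTS format.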

[7] = qHTS assay to identify small molecules that stimulate interleukin-8 (IL-8) secretion (AID 651758; active = well fitted activation curve with a large enough effect in the signal ratio; the % refers to the signal ratio; also: 0% is about no effect); settings: HTRF ratio (665/615); series mostly up to 92.2 µM
Summary of the method: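 Secreted IL-8 measured homogeneously by TR-FRET (two labelled anti-IL-8 antibodies, 1-3 h at room temperature) after a 16 h, 37 C compound treatment of THP-1 cells at 2000 cells/well.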

[8] = target: DNA polymerase iota (Homo sapiens) (UniProt Q9UNA4); test: qHTS for Inhibitors of Polymerase Iota: Confirmatory Assay for Cherry-picked Compounds (AID 720496); settings: Pol iota primer extension, TAMRA/BHQ fluorescence; also: potency is read from the fitted curve at half-maximal effect
DNA polymerase iota (Homo sapiens), sequence (Q9UNA4 whole entry, looked up): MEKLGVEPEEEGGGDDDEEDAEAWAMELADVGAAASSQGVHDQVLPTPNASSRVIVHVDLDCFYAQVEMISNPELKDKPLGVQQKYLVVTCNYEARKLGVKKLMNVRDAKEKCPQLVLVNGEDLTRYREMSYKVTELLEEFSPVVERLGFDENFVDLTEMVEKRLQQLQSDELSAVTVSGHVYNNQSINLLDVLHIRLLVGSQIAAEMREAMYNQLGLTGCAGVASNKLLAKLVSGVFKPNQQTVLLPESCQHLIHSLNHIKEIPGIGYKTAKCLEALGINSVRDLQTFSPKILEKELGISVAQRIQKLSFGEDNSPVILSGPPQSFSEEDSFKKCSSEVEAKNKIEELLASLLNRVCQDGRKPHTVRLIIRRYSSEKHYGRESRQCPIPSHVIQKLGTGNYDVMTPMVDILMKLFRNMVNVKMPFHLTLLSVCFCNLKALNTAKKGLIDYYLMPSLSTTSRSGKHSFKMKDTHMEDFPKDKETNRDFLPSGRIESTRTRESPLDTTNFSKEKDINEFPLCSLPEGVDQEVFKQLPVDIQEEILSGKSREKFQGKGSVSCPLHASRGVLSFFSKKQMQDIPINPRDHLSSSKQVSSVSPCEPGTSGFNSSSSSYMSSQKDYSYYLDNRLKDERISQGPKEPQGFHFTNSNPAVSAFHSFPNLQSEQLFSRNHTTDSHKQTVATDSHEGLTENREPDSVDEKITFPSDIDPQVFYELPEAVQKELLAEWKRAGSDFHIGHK
Source text: DNA polymerases, such as polymerase iota (Pol iota), are involved in DNA repair. Pol iota specifically plays an important role in translesion synthesis, where the normal high-fidelity DNA polymerases cannot proceed and DNA synthesis stalls. […] Thus, while Pol eta and most likely Pol iota's normal functions are to protect humans against the deleterious consequences of DNA damage, under certain conditions they can have deleterious effects on human health. As a consequence, small molecule inhibitors of Pol iota (identified from a high throughput replication assay) have potential therapeutic applications. A 1536-well format, fluorescence based, high-throughput screen (AID 588590) is developed in collaboration with the National Institute of Child Health & Human Development (NICHD) to screen for inhibitors of the […]. This screen is used to validate the activity of the selected compounds from the primary assay against the […]. Inhibition is the desired outcome for this assay. […]
(§1) Three microliters of reagents (buffer in column 3 and 4 as negative control while 10 nM Pol iota in columns 1, 2, and 5-48) were dispensed into a 1536-well black solid-bottom plate. […] The assay plates were initially read after 0 min and again after 10 min of kinetic reaction using the PerkinElmer Viewlux reader equipped with 525 nm excitation and 598 nm emission filters.

[9] = target: DNA polymerase kappa (Homo sapiens) (UniProt Q9UBT6); test: qHTS for Inhibitors of Polymerase Kappa: Confirmatory Assay for Cherry-picked Compounds (AID 720501); settings: purified Pol-kappa, fluorescent strand-displacement substrate; also: potency is read from the fitted curve at half-maximal effect
DNA polymerase kappa (Homo sapiens), sequence (Q9UBT6 whole entry, looked up): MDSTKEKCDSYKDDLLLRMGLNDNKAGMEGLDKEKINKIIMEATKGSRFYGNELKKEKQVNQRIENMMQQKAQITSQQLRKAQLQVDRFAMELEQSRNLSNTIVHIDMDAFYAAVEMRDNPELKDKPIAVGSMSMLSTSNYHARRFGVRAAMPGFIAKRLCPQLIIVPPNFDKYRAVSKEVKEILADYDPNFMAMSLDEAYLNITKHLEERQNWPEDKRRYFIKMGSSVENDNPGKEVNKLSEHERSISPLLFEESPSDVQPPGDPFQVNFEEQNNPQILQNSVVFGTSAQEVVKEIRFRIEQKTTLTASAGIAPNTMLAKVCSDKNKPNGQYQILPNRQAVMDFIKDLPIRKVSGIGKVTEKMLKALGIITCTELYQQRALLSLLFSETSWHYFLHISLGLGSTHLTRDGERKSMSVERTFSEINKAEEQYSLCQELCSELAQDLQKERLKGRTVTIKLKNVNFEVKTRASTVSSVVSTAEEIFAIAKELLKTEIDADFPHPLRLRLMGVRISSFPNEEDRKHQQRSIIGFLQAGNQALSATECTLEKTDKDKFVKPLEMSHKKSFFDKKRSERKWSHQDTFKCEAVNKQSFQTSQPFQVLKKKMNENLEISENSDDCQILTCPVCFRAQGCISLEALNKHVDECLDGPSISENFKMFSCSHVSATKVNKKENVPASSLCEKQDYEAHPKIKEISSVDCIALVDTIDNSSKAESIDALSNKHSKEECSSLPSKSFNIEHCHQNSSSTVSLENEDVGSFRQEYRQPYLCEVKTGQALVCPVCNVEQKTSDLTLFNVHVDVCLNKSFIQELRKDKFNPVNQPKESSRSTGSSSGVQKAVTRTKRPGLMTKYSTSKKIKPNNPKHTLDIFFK
Source text: The processing and repair of DNA inter-strand crosslinks (ICL) in eukaryotic cells are extremely complex, potentially involving multiple DNA repair and damage tolerance pathways, including homologous recombination, nucleotide excision repair, translesion synthesis (TLS), and cell cycle checkpoints. […] A 1536-well format, fluorescence based, high-throughput screen (AID 588579) was developed in collaboration with the Oregon Health & Science University to screen for inhibitors of the Pol-kappa enzyme. This assay was used to validate the activity of the selected compounds from the primary screen against the human Pol-kappa. Inhibition is the desired outcome for this assay. NIH Chemical Genomics Center [NCGC] NIH Molecular Libraries Probe Centers Network [MLPCN] MLPCN Grant: MH094179 Assay Submitter (PI): Stephen Lloyd, Oregon Health & Science University
as §1, with “and” for “while”, “Pol-kappa” for “Pol iota”, “plate. Compounds (23 nL) were transferred via Kalypsys pin tool equipped with 1536-pin array.” for “plate.”

[10] = target: DNA polymerase eta (Homo sapiens) (UniProt Q9Y253); test: qHTS for Inhibitors of Polymerase Eta: Confirmatory Assay for Cherry-picked Compounds (AID 720502); settings: Pol eta primer extension, TAMRA/BHQ fluorescence, 10 min; also: potency is read from the fitted curve at half-maximal effect
DNA polymerase eta (Homo sapiens), sequence (Q9Y253 whole entry, looked up): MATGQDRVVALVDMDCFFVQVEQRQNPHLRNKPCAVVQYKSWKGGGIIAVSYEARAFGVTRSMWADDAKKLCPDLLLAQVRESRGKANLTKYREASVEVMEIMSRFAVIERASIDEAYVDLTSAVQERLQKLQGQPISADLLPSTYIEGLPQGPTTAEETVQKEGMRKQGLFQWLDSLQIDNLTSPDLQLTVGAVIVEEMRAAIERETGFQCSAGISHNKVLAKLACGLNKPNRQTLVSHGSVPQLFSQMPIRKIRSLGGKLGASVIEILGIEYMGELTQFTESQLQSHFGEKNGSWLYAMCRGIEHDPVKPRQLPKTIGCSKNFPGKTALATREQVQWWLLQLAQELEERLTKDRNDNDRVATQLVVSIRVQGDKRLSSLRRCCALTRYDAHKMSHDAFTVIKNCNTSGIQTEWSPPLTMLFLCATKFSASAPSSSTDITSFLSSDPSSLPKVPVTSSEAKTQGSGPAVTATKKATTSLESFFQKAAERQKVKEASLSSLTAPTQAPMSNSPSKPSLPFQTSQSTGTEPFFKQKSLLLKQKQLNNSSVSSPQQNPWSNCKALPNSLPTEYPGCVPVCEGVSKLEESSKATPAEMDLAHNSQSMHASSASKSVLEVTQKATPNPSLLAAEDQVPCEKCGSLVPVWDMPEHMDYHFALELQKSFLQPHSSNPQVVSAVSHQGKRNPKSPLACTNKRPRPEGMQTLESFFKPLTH
Summary of the method: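 Strand-displacement fluorescence (525 nm excitation, 598 nm emission) was read kinetically at 0 and 10 min after adding 50 nM final TAMRA-reporter/BHQ-2-template substrate. Beforehand, 10 nM Pol eta had been exposed to compound for 15 min at room temperature.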

O=C(O)c1cc(O)c(O)c(O)c1
activation [1]: -0.689% (inactive)
max response [2]: -13% (inactive)
Potency [3]: inactive

C=CCc1cccc(/C=N/NC(=O)CN2CCN(Cc3ccccc3)CC2)c1O
outcome [4]: inactive
outcome [5]: inactive

Nc1ccc(O)c([N+](=O)[O-])c1
activation [1]: 4.17% (inactive) and 0.649% (inactive)
max response [2]: -1.01% (inactive) and 0.176% (inactive)

O=C(O)[C@H](O)[C@@H](O)[C@H](O)[C@H](O)CO
activation [1]: -0.169% (inactive)
max response [2]: -0.488% (inactive)

O=C(O)/C=C\C(=O)O
outcome [6]: inactive
max response [2]: -3.33% (inactive)
Potency [3]: inactive

Nc1ccc(O)c(C(=O)O)c1
activation [1]: 0.023% (inactive) and -1.58% (inactive)
max response [2]: -9.31% (inactive) and -0.252% (inactive)
Potency [3]: inactive

CN(C)CCC(c1ccc(Cl)cc1)c1ccccn1 (stereo not drawn)
outcome [6]: inactive
activation [1]: -0.109% (inactive)
max response [2]: -7.82% (inactive)
Potency [3]: inactive

O=C(Nc1ccccc1)c1cc([N+](=O)[O-])ccc1Cl
Potency [1]: 14.1 µM (active)
max response [2]: 0.605% (inactive)

CCCCCCCCCCCCCCCC(=O)OC(C)C
max response [2]: 0.689% (inactive)

c1cnc2c(c1)ccc1cccnc12
activation [1]: 2.54% (inactive)
max response [2]: -3.72% (inactive)
Potency [3]: 2.37 µM (active)

S=c1[nH]c2ccccc2s1
Potency [7]: inactive
max response [2]: -10.8% (inactive) and -7.19% (inactive)
Potency [3]: inactive

CC1(C)S[C@@H]2[C@H](NC(=O)[C@H](N)c3ccccc3)C(=O)N2[C@H]1C(=O)O
outcome [6]: inactive
activation [1]: 0.371% (inactive)
max response [2]: -1.69% (inactive)

O=C(O)c1ccccc1Nc1cccc(C(F)(F)F)c1
activation [1]: 0.429% (inactive)

CN(C)c1ccc(C(=C2C=CC(=[N+](C)C)C=C2)c2ccccc2)cc1
max response [2]: -10.3% (inactive)

COc1cc(CNC(=O)CCCC/C=C/C(C)C)ccc1O
outcome [6]: inactive
activation [1]: -0.69% (inactive) and 1.8% (inactive)
max response [2]: -1.35% (inactive) and 5.82% (inactive)

COc1cc(/C=C/C(=O)CC(=O)/C=C/c2ccc(O)c(OC)c2)ccc1O
max response [2]: -5.38% (inactive)

Oc1ccccc1O
max response [2]: -0.837% (inactive)

O=c1cc(-c2ccccc2)oc2ccccc12
Potency [1]: 50.1 µM (active) and 44.7 µM (active)
max response [2]: 0.229% (inactive) and -0.923% (inactive)

NCCO
outcome [6]: inactive
activation [1]: -0.695% (inactive)
max response [2]: -2.8% (inactive)
Potency [3]: inactive

CO/N=C(\C(=O)N[C@@H]1C(=O)N2C(C(=O)O)=C(COC(C)=O)CS[C@H]12)c1csc(N)n1 (stereo in doubt)
Potency [8]: 18.9 µM (active)
Potency [9]: 9.47 µM (active) and 8.44 µM (active)
Potency [10]: 15.1 µM (active) and 19 µM (active) and 8.49 µM (active)

CC(C)OC(=O)c1cc(C(=O)OC(C)C)cc([N+](=O)[O-])c1
activation [1]: 4% (inactive)
max response [2]: 0.0203% (inactive)

CN1CCC[C@H]1c1cccnc1
outcome [6]: inactive
activation [1]: 0.841% (inactive) and 0.227% (inactive)
max response [2]: -3.15% (inactive) and -0.899% (inactive)

Nc1ccc([N+](=O)[O-])cc1O
activation [1]: 7.01% (inactive)
max response [2]: -5.57% (inactive) and -3.71% (inactive)
Potency [3]: inactive

N=C1N=C(N)c2cc3ccccc3cc21
outcome [6]: inactive
activation [1]: 12.9% (inactive)
max response [2]: -3.58% (inactive)
Potency [3]: 59.6 µM (active)

c1ccc2sc(SSc3nc4ccccc4s3)nc2c1
outcome [6]: inactive
activation [1]: -0.44% (inactive) and 3.22% (inactive)
max response [2]: -2.43% (inactive) and -7.65% (inactive)
Potency [3]: inactive

CCCOC(=O)c1ccc(O)cc1
outcome [6]: inactive
Potency [7]: inactive
activation [1]: 3.41% (inactive) and 2.32% (inactive)
max response [2]: 0.116% (inactive) and 2.06% (inactive) and -4.76% (inactive)
Potency [3]: inactive
